In the supplement of paper PMC7393113:
± gives the standard deviation of the averaged measurements.

Test system: iBMDM (immortalised mouse bone-marrow-derived macrophages), LPS-stimulated
Assay: mitochondrial superoxide (MitoSOX fluorescence) fold increase over unstimulated control; higher = more LPS-induced mitochondrial ROS (less inhibition)
Details: inhibitor concentration: 500 nM, LPS: 100 ng/ml
In short: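 Mitochondrial superoxide was expressed as fold induction over untreated macrophages. Immortalised mouse bone-marrow-derived macrophages were pretreated with kinase inhibitors (500 nM) for 30 min, loaded with 1 μM MitoSox for 10 min and stimulated with LPS (100 ng/ml). MitoSox fluorescence (excitation 510 nm, emission 580 nm) was read hourly over 4 h, and the three replicates were averaged.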

Structure (SMILES): O=C1NC(=O)/C(=C/c2ccc3nccc(-c4ccncc4)c3c2)S1
- mitochondrial superoxide (time after LPS: 1 h): 1.12 ± 0.055
- mitochondrial superoxide (time after LPS: 2 h): 1.23 ± 0.11
- mitochondrial superoxide (time after LPS: 4 h): 1.33 ± 0.1

Structure (SMILES): O=C(c1cccc(Cl)c1F)N1CCN(Cc2cccc(Nc3nccs3)n2)CC1
- mitochondrial superoxide (time after LPS: 1 h): 1.15 ± 0.018
- mitochondrial superoxide (time after LPS: 2 h): 1.22 ± 0.048
- mitochondrial superoxide (time after LPS: 4 h): 1.37 ± 0.053

Structure (SMILES): COc1ccc2c(Oc3ccc(NC(=O)c4c(C)n(CC(C)(C)O)n(-c5ccccc5)c4=O)nc3)ccnc2c1
- mitochondrial superoxide (time after LPS: 1 h): 1.09 ± 0.031
- mitochondrial superoxide (time after LPS: 2 h): 1.2 ± 0.034
- mitochondrial superoxide (time after LPS: 4 h): 1.391 ± 0.0084

Structure (SMILES): Cc1cnc(-c2cnc(NCCNc3ccc(C#N)cn3)nc2-c2ccc(Cl)cc2Cl)[nH]1
- mitochondrial superoxide (time after LPS: 1 h): 1.14 ± 0.048
- mitochondrial superoxide (time after LPS: 2 h): 1.09 ± 0.041
- mitochondrial superoxide (time after LPS: 4 h): 1.25 ± 0.027

Structure (SMILES): Nc1cccc(-c2cc3c(Oc4cccc(O)c4)ncnc3[nH]2)c1
- mitochondrial superoxide (time after LPS: 1 h): 1.06 ± 0.059
- mitochondrial superoxide (time after LPS: 2 h): 1.17 ± 0.022
- mitochondrial superoxide (time after LPS: 4 h): 1.25 ± 0.03

Structure (SMILES): Cn1cnc(=N)c2[nH]cnc21 [3-Methyladenine]
- mitochondrial superoxide (time after LPS: 1 h): 1.25 ± 0.078
- mitochondrial superoxide (time after LPS: 2 h): 1.34 ± 0.12
- mitochondrial superoxide (time after LPS: 4 h): 1.58 ± 0.15

Structure (SMILES): CCOc1cc2ncc(C#N)c(Nc3ccc(F)c(Cl)c3)c2cc1NC(=O)/C=C/CN(C)C [Pelitinib (EKB-569)]
- mitochondrial superoxide (time after LPS: 1 h): 1.2 ± 0.018
- mitochondrial superoxide (time after LPS: 2 h): 1.21 ± 0.049
- mitochondrial superoxide (time after LPS: 4 h): 1.32 ± 0.032

Structure (SMILES): COc1cccc(-c2cc(=O)c3ccccc3o2)c1N
- mitochondrial superoxide (time after LPS: 1 h): 1.48 ± 0.098
- mitochondrial superoxide (time after LPS: 2 h): 1.57 ± 0.021
- mitochondrial superoxide (time after LPS: 4 h): 1.67 ± 0.04

Structure (SMILES): C[C@@H](Oc1cc(-c2cnn(C3CCNCC3)c2)cnc1N)c1c(Cl)ccc(F)c1Cl
- mitochondrial superoxide (time after LPS: 1 h): 1.39 ± 0.038
- mitochondrial superoxide (time after LPS: 2 h): 1.5 ± 0.052
- mitochondrial superoxide (time after LPS: 4 h): 1.64 ± 0.079

Structure (SMILES): CNC(=O)c1nn(C)c2c1C(C)(C)Cc1cnc(Nc3ccc(N4CCN(C)CC4)cc3)nc1-2
- mitochondrial superoxide (time after LPS: 1 h): 1.31 ± 0.016
- mitochondrial superoxide (time after LPS: 2 h): 1.38 ± 0.086
- mitochondrial superoxide (time after LPS: 4 h): 1.64 ± 0.064

Structure (SMILES): O=C(c1ccc(Nc2nccc(-c3cc4ccccc4s3)n2)cc1)N1CCC(N2CCCC2)CC1 [IKK-16 (IKK Inhibitor VII)]
- mitochondrial superoxide (time after LPS: 1 h): 1.08 ± 0.084
- mitochondrial superoxide (time after LPS: 2 h): 1.09 ± 0.087
- mitochondrial superoxide (time after LPS: 4 h): 1.16 ± 0.17

Structure (SMILES): Oc1ccc(-c2nc(-c3ccc(F)cc3)c(-c3ccncc3)[nH]2)cc1
- mitochondrial superoxide (time after LPS: 1 h): 1.32 ± 0.13
- mitochondrial superoxide (time after LPS: 2 h): 1.41 ± 0.13
- mitochondrial superoxide (time after LPS: 4 h): 1.57 ± 0.12
